Laboratory results taken from the supplement of paper PMC6555819.

How the values were obtained:
Experiment in all cases: PBM binding z-score (relative to random genomic background probes); higher = stronger binding; sequences stand for … in GC…GCGATTGACAGCGTAGAATGAAGG
[1] = tested on: PPARg:RXRa DBDmut IVT, anti-RXR (DBD mutation: RXRa K156A/R161A, NR concentration 270 nM, RXRa partner concentration 90 nM)
Outline: (§1)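 On custom Agilent 4×180K arrays, double-stranded probes with 34-nt variable regions carried direct-repeat seeds, single-nucleotide variants, half-site ablations or random human genomic background. Ligand-free nuclear receptor dimers were applied for 1 h, and binding was read with antibodies against each partner (one per run). Binding z-scores come from regression-normalized fluorescence, with the random background probes as reference.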

[2] = tested on: PPARg:RXRa IVT, anti-PPARg (NR concentration 270 nM, RXRa partner concentration 90 nM)
Outline: as §1

[3] = tested on: PPARg DBDmut:RXRa IVT, anti-PPARg (DBD mutation: PPARg1 K132A/R137A, NR concentration 270 nM, RXRa partner concentration 90 nM)
Outline: as §1

[4] = tested on: PPARg DBDmut IVT, anti-PPARg (DBD mutation: PPARg1 K132A/R137A, NR concentration 270 nM)
Outline: as §1

[5] = tested on: PPARg homodimer (NR concentration 180 nM)
Outline: as §1

[6] = tested on: PXR:RXRa (NR concentration 270 nM, RXRa partner concentration 90 nM)
Outline: as §1

[7] = tested on: PXR homodimer (NR concentration 270 nM)
Outline: as §1

[8] = tested on: RARa:RXR (NR concentration 270 nM, RXRa partner concentration 90 nM)
Outline: as §1

[9] = tested on: RARa homodimer (NR concentration 270 nM)
Outline: as §1

[10] = tested on: RARb:RXRa (NR concentration 270 nM, RXRa partner concentration 90 nM)
Outline: as §1

[11] = tested on: RARb homodimer (NR concentration 270 nM)
Outline: as §1

[12] = tested on: RARg:RXRa (NR concentration 270 nM, RXRa partner concentration 90 nM)
Outline: as §1

[13] = tested on: RARg homodimer (NR concentration 270 nM)
Outline: as §1

[14] = tested on: RXRa DBDmut IVT, anti-RXR (DBD mutation: RXRa K156A/R161A, NR concentration 90 nM)
Outline: as §1

[15] = tested on: RXRa homodimer (NR concentration 180 nM)
Outline: as §1

[16] = tested on: THRa:RXRa (NR concentration 90 nM, RXRa partner concentration 90 nM)
Outline: as §1

[17] = tested on: THRa homodimer (NR concentration 90 nM)
Outline: as §1

[18] = tested on: VDR homodimer (NR concentration 270 nM)
Outline: as §1

Sequence | PBM binding z-score [1] | PBM binding z-score [2] | PBM binding z-score [3] | PBM binding z-score [4] | PBM binding z-score [5] | PBM binding z-score [6] | PBM binding z-score [7] | PBM binding z-score [8] | PBM binding z-score [9] | PBM binding z-score [10] | PBM binding z-score [11] | PBM binding z-score [12] | PBM binding z-score [13] | PBM binding z-score [14] | PBM binding z-score [15] | PBM binding z-score [16] | PBM binding z-score [17] | PBM binding z-score [18]
TCGAGTAGGTTAGGGGCAATCAGAATGGCGTCGA | 2.08 | 1.37 | -0.745 | -0.163 | 1.06 | 0.437 | 0.0887 | 0.347 | -0.176 | 1.19 | 0.79 | 0.398 | 0.315 | 0.12 | 0.782 | 0.826 | 0.262 | 0.267
CCGAATGGGGCAGAAAGGTTACCATACCATCCGG | 0.269 | 1 | -1.13 | -0.938 | 0.818 | 1.11 | 0.134 | 1.8 | -0.0696 | 1.89 | 2.38 | 1.8 | 1.36 | -0.766 | 1.91 | 1.07 | -0.641 | -0.0198
AGAACGAGGGCAATGATTTGATAGCACGGGTGGC | 3.4 | 2.89 | 0.782 | 0.14 | 0.437 | 0.447 | 0.328 | 0.36 | 0.605 | 1.95 | 0.954 | 0.982 | 1.4 | 1.64 | 0.834 | 0.95 | 0.00137 | 0.721
CCTATTAGTTGACCATATGGGCAACCGAAGCTCG | 0.421 | 1.14 | 0.935 | 0.461 | 0.842 | 0.0373 | 0.489 | 0.314 | 1.68 | 0.652 | 0.53 | 0.405 | 0.481 | 0.486 | 0.208 | 0.00602 | 0.303 | 0.527
GCATATAGGTAATCCAAGGTGAAAGTCCGATTGT | 4.62 | 3.17 | 0.831 | 0.665 | 1.03 | 0.638 | 0.241 | 1.53 | 0.647 | 0.51 | 0.964 | 0.387 | 0.453 | 0.551 | 0.399 | 4.57 | 1.35 | 0.0892
ATATGTAGATTAGCTGGGGTCATTCAGACTAGGC | 1.08 | 1.54 | 1.36 | 1.4 | 1.47 | 5.46 | 2.56 | 5.47 | 1.07 | 2.59 | 3.49 | 3.43 | 2.17 | 1.87 | 4.94 | 4.26 | 3.01 | 4.47
CCGATTAGGTTATGGGGCATTCAGGCAACGGTGA | 2.29 | 2.29 | -0.258 | -1.33 | 1.18 | 0.0495 | -0.245 | 0.615 | 0.0747 | 1.37 | 1.11 | 0.701 | 0.783 | 0.4 | 0.612 | 1.19 | 0.572 | 0.143
AGAATGAGGTTATACGTAGATCCGGGAAGAAAGT | 3.81 | 2.11 | 0.942 | 0.253 | 0.53 | 0.73 | 0.508 | 1.02 | 0.0175 | 1.27 | 0.443 | 1.39 | 0.944 | 1.78 | 1.82 | 1.94 | 0.512 | 0.912
TCTCGGAGGACACGAAGGTCAGAGCCTTCCAGAG | 1.3 | 0.917 | -1.24 | -1.76 | 1.08 | 2.11 | 0.864 | 2.36 | 0.0341 | 3.33 | 3.54 | 3.52 | 4.07 | 0.518 | 2.04 | 2.66 | 0.555 | 1.24
AGTCAAAGTTCAACTAGGTAACGTAAGATATGCT | 1.28 | 4.36 | 2.11 | 1.11 | 3.26 | 5.04 | 3.96 | 4.28 | 2.01 | 5.16 | 3.9 | 5.82 | 6.57 | 4.34 | 4.89 | 3 | 0.196 | 4.09
CCTCGGAGGGCAGAAGGTCAGAGCTGTCCGCTTT | 0.357 | 0.981 | -1.69 | -1.6 | 0.905 | 1.94 | -0.405 | 2.53 | -0.604 | 3.69 | 3.76 | 4.71 | 4.01 | -0.118 | 2.82 | 1.47 | -0.593 | -0.355
AGAACGAGGGCACGCTGAGTTGATAACAGAGTAG | 4.19 | 3.68 | 0.246 | 0.187 | 0.159 | 1.33 | 0.018 | 0.895 | -0.194 | 2.4 | 1.27 | 2.23 | 2.45 | 1.47 | 1.49 | 1.78 | 0.282 | 1.46
CGTCCAAGGTCATAGGATGTCAGTGAAGACAGAT | 3.22 | 3.9 | 1.13 | 0.513 | 2.45 | 4.69 | 1.15 | 4.58 | 0.89 | 5.08 | 4.04 | 5.95 | 6.37 | 3.93 | 6.11 | 4.28 | 2.46 | 3.2
CAAACTCGGTCACGAAAGGTCAAAGTCGAATGAC | 5.23 | 5.86 | 1.31 | 0.821 | 7.09 | 6.39 | 2.67 | 6.96 | 4.39 | 5.02 | 5.24 | 7.03 | 7.47 | 1.9 | 7.26 | 4.47 | 1.09 | 3.28
CCAGACAAGTGAGAAGGTAACTCAGCCTCGATTA | 0.321 | -0.293 | -0.675 | -0.316 | 1.29 | -0.132 | 0.602 | 0.088 | 1.08 | 0.0534 | 0.174 | 0.0341 | 0.205 | 0.366 | 0.108 | 0.152 | 0.461 | 0.281
